Assay [1] can be described thus: qHTS assay to identify small molecule agonists of the vitamin D receptor (VDR) signaling pathway - cell viability counter screen (AID 743224). Also: nearly all actives have a fitted effect of over 50% in size. Also: potency is read from the fitted curve at half-maximal effect. The method, boiled down: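 CellTiter-Glo viability readout on VDR-bla cells, measured after 16 h of compound treatment at 37C in the same wells.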
Assay [2] is described as follows: qHTS assay to identify small molecule antagonists of the vitamin D receptor (VDR) signaling pathway - cell viability counter screen (AID 743225). Also: nearly all actives have a fitted effect of over 50% in size. Also: potency is read from the fitted curve at half-maximal effect. The method, boiled down: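 VDR-UAS-bla HEK 293T cells were plated and incubated 4 h at 37C, then dosed with compound plus 3 nM (final) 1-alpha,25-dihydroxyvitamin D3 for 16 h. After the 2 h beta-lactamase read, viability in the same wells was read as CellTiter-Glo luminescence after 30 min at room temperature.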
(qHTS replaces the single test concentration by a dilution series.)

Assay [3] can be described thus: qHTS assay to identify small molecule agonists of the NFkB signaling pathway (AID 1159509; active = well fitted curve in the direction sought with a large enough effect in the signal ratio in the repeat runs, not every such curve was filed as active; the % refers to the signal ratio; also: series mostly up to about 61 µM). The method, boiled down:
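Readout: FRET fluorescence, 405 nm excitation, 460/530 nm emission; beta-lactamase expression disrupts FRET. Cells: ME-180 stably carrying NF-kB-driven bla reporter. Compound exposure 5 hr, 37 C, 5% CO2.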

Assay [4] can be described thus: qHTS assay to identify small molecule agonists of the endoplasmic reticulum stress response signaling pathway (AID 1159516; active = well fitted activation curve with a large enough effect in the signal ratio in the repeat runs, not every such curve was filed as active; the % refers to the signal ratio). An outline of the steps:
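Fluorescence at 460 and 530 nm (405 nm excitation) reports beta-lactamase from an ER stress response element in HeLa cells treated 5 hr at 37 C.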

A short description of assay [5]: qHTS assay to identify small molecule antagonists of the retinoid-related orphan receptor gamma (ROR-gamma) signaling pathway - cell viability counter screen (AID 1159520). Also: nearly all actives have a fitted effect of over 50% in size. The method, boiled down: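 Tet-on ROR gamma CHO cells were given compounds for 2 hr, then doxycycline hyclate at 1 uM final, and incubated 16 hr at 37 C. Viability was measured as ATP content by CellTiter-Glo luminescence.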

Assay [6] concerns the target Nuclear receptor ROR-gamma (Homo sapiens) (UniProt P51449). Kind of assay: qHTS assay to identify small molecule antagonists of the retinoid-related orphan receptor gamma (ROR-gamma) signaling pathway (AID 1159521; also: nearly all actives have a fitted effect of over 50% in size; also: potency is read from the fitted curve at half-maximal effect). The method, boiled down:
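Tet-on ROR-gamma CHO cells with ROR response element-luciferase reporter; compounds added 2 hr before 1 uM doxycycline induction, then 16 hr at 37 C. Antagonism scored as decreased ONE-Glo luminescence.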

Assay [7] can be described thus: qHTS assay to identify small molecule agonists of the AP-1 signaling pathway - cell viability counter screen (AID 1159525; calls by dose curve; also: nearly all actives have a fitted effect of over 55% in size). The method, boiled down:
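Same-well cytotoxicity counter screen of the Tox21 10K library in ME-180 cells. The readout is ATP-dependent luminescence after 5 h compound treatment. Data are normalised to DMSO and tetra n-octyl ammonium bromide controls.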

Assay [8] can be described thus: qHTS assay to identify small molecule agonists of the AP-1 signaling pathway (AID 1159526; calls by dose curve).
A short description of assay [9]: qHTS assay to identify small molecule agonists of the endoplasmic reticulum stress response signaling pathway - cell viability counter screen (AID 1159517; calls by dose curve). An outline of the steps:
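Steps: seed 1,500 ESRE-bla HeLa cells per well; incubate overnight at 37 C, 5% CO2; add compounds in DMSO for 5 hr; run FRET substrate 2 hr RT; add CellTiter-Glo, wait 30 min, read luminescence.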

Records with an inconclusive call do not appear. Activity calls are given as the source filed them. Unless noted, calls follow the shape of the dose curve; as a rule, active = well fitted curve in the direction sought with a large enough effect in the repeat runs; inconclusive = weak or mixed curves; inactive = no such curve, though single readings can be large; an effect the other way counts as inactive or inconclusive.

On to `C[C@H]1CNCCc2ccc(Cl)cc21`, for which the Potency entry in assay [1], in [2], in assay [5], in assay [6] and in [7] was “inactive” each time. The compound was classed as inactive in [3] and in assay [4].
As to `O=C(O)CC(Cl)C(=O)O` (centres undefined), the Potency result in assay [1], in assay [5] and in assay [7] was “inactive” throughout. Besides, the call in assay [3], in [4] and in assay [8] was inactive.
Take `Cc1ccc(-c2c(Cl)nc(C#N)n2S(=O)(=O)N(C)C)cc1`: the compound was called inactive in assay [3] and in [4]. Besides, the Potency result in assay [9] and in assay [7] was “inactive” each time.
As to `Nc1nc(=S)[nH][nH]1`, the Potency entry in assay [1], in assay [2], in [5] and in assay [6] was “inactive” in each case. Further, the compound was classed as inactive in [3], in assay [4] and in [8].
Consider `Cc1c(F)c(F)c(COC(=O)C2C(/C=C(\Cl)C(F)(F)F)C2(C)C)c(F)c1F` (centres undefined), for which the Potency result in assay [1], in assay [2], in [9], in assay [5] and in [7] was “inactive” in each case. Also, the compound was classed as inactive in assay [3], in assay [4] and in assay [8].
With `C=CC(=O)OCC(C)C`, the Potency result in assay [1], in [2], in assay [9], in assay [5] and in assay [7] was “inactive” each time. Also, the compound was classed as inactive in assay [3], in [4] and in assay [8].
As to `COc1c(C(C)(C)C)cc([N+](=O)[O-])c(C)c1[N+](=O)[O-]`, the Potency entry in [1], in [2], in assay [9], in assay [6] and in [7] was “inactive” in each case. Besides, the outcome in assay [3] and in assay [4] was inactive.
On to `C#CCOC(C(=O)OCCN(C)C)(c1ccccc1)c1ccccc1`, for which the Potency entry in [1], in assay [9], in [6] and in [7] was “inactive” in each case. Also, the call in assay [3], in assay [4] and in [8] was inactive.
Turning to `c1ccc(C2CC2)c(OCC2=NCCN2)c1`, the Potency result in assay [1], in assay [2], in [5], in assay [6] and in assay [7] was “inactive” each time. The result in assay [3], in [4] and in [8] was inactive.
On to `CO/C=C(/C(=O)OC)c1ccccc1COc1cccc(C(F)(F)F)n1`, for which the compound was called inactive in assay [3], in [4] and in assay [8]. Moreover, in assay [9], the Potency entry is “inactive”. In addition, in assay [6], the Potency was 0.769 µM (active).
`O=C=Nc1ccc(Cl)cc1`: the compound was called inactive in assay [3], in [4] and in assay [8]. Further, the Potency entry in assay [9], in assay [6] and in [7] was “inactive” in each case.
Consider `Cc1cc(=O)[nH]o1`, for which the Potency result in assay [1], in [2], in assay [5], in assay [6] and in assay [7] was “inactive” throughout. Also, the compound was classed as inactive in assay [3], in assay [4] and in assay [8].
Consider `COC(=O)C(C)N(C(=O)Cc1ccccc1)c1c(C)cccc1C` (centres undefined), for which the Potency entry in assay [1], in assay [2], in [9] and in [7] was “inactive” throughout. Further, the result in [3], in assay [4] and in assay [8] was inactive.
Regarding `CCC(COC(=O)c1cc(OC)c(OC)c(OC)c1)(c1ccccc1)N(C)C` (centres undefined), the Potency entry in assay [1], in [9], in assay [5], in assay [6] and in assay [7] was “inactive” in each case. Besides, the outcome in assay [3] and in [4] was inactive.
In the case of `CCCCC(CC)COP(=O)(Oc1ccccc1)Oc1ccccc1` (centres undefined), the Potency entry in assay [2], in assay [9], in assay [5], in assay [6] and in assay [7] was “inactive” in each case. Moreover, the result in assay [3] and in assay [4] was inactive.
Turning to `COP(=O)(OC)O/C(=C/Cl)c1cc(Cl)c(Cl)cc1Cl`, the result in [3] and in assay [4] was inactive. The Potency entry in [5] and in assay [7] was “inactive” each time.
For the compound `CCOP(=S)(OCC)SCn1nnc2ccccc2c1=O`, the results for the Potency in [1] and in assay [2] were 54.9 µM (active) and 49 µM (active), respectively. Also, the compound was called inactive in assay [3], in [4] and in assay [8]. Besides, the Potency entry in assay [9], in assay [5] and in assay [7] was “inactive” throughout.
Take `Clc1cccc(SC2CCNCC2)n1`: the Potency result in [1], in assay [2], in assay [9], in assay [5], in [6] and in assay [7] was “inactive” in each case. In addition, the compound was called inactive in assay [3], in [4] and in assay [8].
Turning to `CCC(Br)(CC)C(=O)NC(N)=O`, the Potency entry in assay [1], in [9], in assay [5] and in [7] was “inactive” throughout. The result in assay [3], in assay [4] and in [8] was inactive.
As to `CCOP(=O)(OCC)SCCSCC`, the Potency result in assay [1], in assay [2], in [9], in assay [5], in assay [6] and in assay [7] was “inactive” each time. Also, the outcome in assay [3], in assay [4] and in [8] was inactive.

The values are drawn from PubChem BioAssay (Tox21).
